The source of these data is PubChem BioAssay (EPA / NIEHS).

Holding throughout (settings): mRNA level, 48 h; actives raise or lower the signal
Read-out in assay [1]: Interleukin 6 Receptor (IL6R), IL6R (gene 3570)
The assay is described as follows: LTEA_HepaRG_IL6R: Life Technologies and Expression Analysis (LTEA) Assay for Interleukin 6 Receptor (IL6R) using HepaRG (AID 2283510). The method in brief:
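Concentration-response in human liver HepaRG cells: eight concentrations from 100 uM downward by half-logs, 48 h exposure, 0.5% DMSO vehicle. IL6R mRNA change measured by qRT-PCR and fitted in both directions relative to vehicle.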

Read-out in assay [2]: Potassium channel subfamily K member 1 (KCNK1), KCNK1 (gene 3775)
The assay can be described thus: LTEA_HepaRG_KCNK1: Life Technologies and Expression Analysis (LTEA) Assay for Potassium channel subfamily K member 1 (KCNK1) using HepaRG (AID 2283511). The method in brief:
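Differentiated human HepaRG cells in serum-free induction medium were exposed in duplicate for 48 h to 8 half-log concentrations up to 100 uM in 0.5% DMSO. KCNK1 mRNA was measured by TaqMan qRT-PCR, normalized to ACTB, GAPDH and POLR2A, and fitted bidirectionally versus DMSO.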

Read-out in assay [3]: Keratin 19 (KRT19), KRT19 (gene 3880)
The assay can be described thus: LTEA_HepaRG_KRT19: Life Technologies and Expression Analysis (LTEA) Assay for Keratin 19 (KRT19) using HepaRG (AID 2283512). The gist of the method:
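Differentiated HepaRG cells in serum-free induction medium, exposed 48 h in duplicate to 8 half-log concentrations up to 100 uM in 0.5% DMSO. KRT19 mRNA by qRT-PCR, normalized to ACTB, GAPDH, POLR2A; bidirectional fit vs DMSO.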

Read-out in assay [4]: JUN Transcription Factor, JUN (gene 3725)
The assay is described as follows: LTEA_HepaRG_JUN: Life Technologies and Expression Analysis (LTEA) Assay for JUN Transcription Factor using HepaRG (AID 2283513). The gist of the method: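 Human HepaRG liver cells receive test chemicals in 0.5% DMSO for 48 h across an eight-point range topping at 100 uM. Expression changes in JUN are scored in both directions against the DMSO vehicle.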

Read-out in assay [5]: Lipase C (LIPC), LIPC (gene 3990)
The assay can be described thus: LTEA_HepaRG_LIPC: Life Technologies and Expression Analysis (LTEA) Assay for Lipase C (LIPC) using HepaRG (AID 2283514). The gist of the method:
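Differentiated human HepaRG cells in serum-free induction medium were exposed in duplicate for 48 h to eight concentrations (top 100 uM, half-log steps, 0.5% DMSO). LIPC mRNA was quantified by TaqMan qRT-PCR, normalized to ACTB, GAPDH and POLR2A, with bidirectional fitting versus DMSO.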

Read-out in assay [6]: Lipoprotein lipase (LPL), LPL (gene 4023)
The assay can be described thus: LTEA_HepaRG_LPL: Life Technologies and Expression Analysis (LTEA) Assay for Lipoprotein lipase (LPL) using HepaRG (AID 2283515). The method in brief:
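Differentiated human HepaRG cells in serum-free induction medium were exposed in duplicate for 48 h to eight half-log concentrations (top 100 uM) in 0.5% DMSO. LPL mRNA was quantified by TaqMan qRT-PCR, normalized to ACTB, GAPDH and POLR2A.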

Read-out in assay [7]: MicroRNA 122 (MIR122), gene 406906
The assay is described as follows: LTEA_HepaRG_MIR122: Life Technologies and Expression Analysis (LTEA) Assay for MicroRNA 122 (MIR122) using HepaRG (AID 2283516). Note: the transcript read is the microRNA miR-122. The method in brief:
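HepaRG, 48 h exposure, 8-pt half-log from 100 uM, 0.5% DMSO; TaqMan qRT-PCR; bidirectional fit vs DMSO.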

Read-out in assay [8]: matrix metalloproteinase-10 (MMP10), MMP10 (gene 4319)
The assay can be described thus: LTEA_HepaRG_MMP10: Life Technologies and Expression Analysis (LTEA) Assay for matrix metalloproteinase-10 (MMP10) using HepaRG (AID 2283517). The method in brief: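 HepaRG, collagen I, ~100,000 cells/well; serum-free induction medium; 48 h exposure, duplicate, 8-pt half-log to 100 uM, 0.5% DMSO. Readout: TaqMan qRT-PCR, normalized to ACTB/GAPDH/POLR2A; bidirectional fit vs DMSO.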

Read-out in a further assay: MYC, MYC (gene 4609)
The assay can be described thus: LTEA_HepaRG_MYC: Life Technologies and Expression Analysis (LTEA) Assay for MYC using HepaRG (AID 2283518). The gist of the method:
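Differentiated HepaRG cells exposed 48 h in serum-free induction medium to 8 concentrations (top 100 uM, half-log steps; 0.5% DMSO), duplicate. MYC mRNA measured by Fluidigm qRT-PCR, normalized to ACTB, GAPDH, POLR2A; bidirectional fit versus DMSO.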

Read-out in assay [9]: matrix metalloproteinase-3 (MMP3), MMP3 (gene 4314)
The assay can be described thus: LTEA_HepaRG_MMP3: Life Technologies and Expression Analysis (LTEA) Assay for matrix metalloproteinase-3 (MMP3) using HepaRG (AID 2283519). The method in brief: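 Differentiated human HepaRG cells, plated 48 h on collagen I, were exposed in duplicate for 48 h in serum-free induction medium to eight half-log concentrations up to 100 uM in 0.5% DMSO. MMP3 mRNA was quantified by TaqMan qRT-PCR, normalised to ACTB, GAPDH and POLR2A.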

Read-out in assay [10]: Paternally Expressed 10 (PEG10), PEG10 (gene 23089)
The assay can be described thus: LTEA_HepaRG_PEG10: Life Technologies and Expression Analysis (LTEA) Assay for Paternally Expressed 10 (PEG10) using HepaRG (AID 2283520).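 For AC50: PEG10 transcript by qRT-PCR normalised to ACTB GAPDH and POLR2A.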 The gist of the method:
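Chemicals tested on HepaRG cells for 48 h, highest concentration 100 uM. PEG10 expression assessed by qRT-PCR relative to DMSO control.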

Read-out in assay [11]: Nuclear factor NF-kappa-B p105 subunit (Homo sapiens) (UniProt P19838)
The assay is described as follows: LTEA_HepaRG_NFKB1: Life Technologies and Expression Analysis (LTEA) Assay for Nuclear Factor Kappa B Subunit 1 (NFKB1) using HepaRG (AID 2283521).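 Note: TaqMan qRT-PCR transcript normalised to ACTB GAPDH and POLR2A housekeeping genes.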 The gist of the method: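 HepaRG, 48 h exposure; 8-pt half-log series from 100 uM in 0.5% DMSO; duplicates. Readout: NFKB1 mRNA by qRT-PCR (Fluidigm arrays), housekeeping-normalized. Gain/loss fit vs DMSO baseline.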

Read-out in assay [12]: Protein phosphatase 2A (PPP2R4), PTPA (gene 5524)
The assay can be described thus: LTEA_HepaRG_PPP2R4: Life Technologies and Expression Analysis (LTEA) Assay for Protein phosphatase 2A (PPP2R4) using HepaRG (AID 2283522). The gist of the method: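 Gene-expression endpoint in HepaRG hepatic cells: 48 h treatment across eight half-log concentrations up to 100 uM in 0.5% DMSO. PPP2R4 mRNA by qRT-PCR, normalized to three endogenous control genes.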

Read-out in assay [13]: Phosphatase and tensin (PTEN), PTEN (gene 5728)
The assay is described as follows: LTEA_HepaRG_PTEN: Life Technologies and Expression Analysis (LTEA) Assay for Phosphatase and tensin (PTEN) using HepaRG (AID 2283523). The method in brief:
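Differentiated human HepaRG cells, plated 48 h then switched to serum-free induction medium, were exposed in duplicate for 48 h to eight half-log concentrations up to 100 uM in 0.5% DMSO. PTEN mRNA measured by TaqMan qRT-PCR, normalized to ACTB/GAPDH/POLR2A, bidirectional fit versus DMSO.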

Read-out in assay [14]: solute carrier (SLC22A1), SLC22A1 (gene 6580)
The assay is described as follows: LTEA_HepaRG_SLC22A1: Life Technologies and Expression Analysis (LTEA) Assay for solute carrier (SLC22A1) using HepaRG (AID 2283524). The gist of the method:
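Human HepaRG cells were plated 48 h, switched to serum-free induction medium, then exposed in duplicate for 48 h to 8-point half-log series from 100 uM in 0.5% DMSO. SLC22A1 mRNA measured by qRT-PCR, normalized to ACTB/GAPDH/POLR2A, fitted bidirectionally versus DMSO.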

Read-out in assay [15]: Pyruvate Dehydrogenase Kinase 4 (PDK4), PDK4 (gene 5166)
The assay is described as follows: LTEA_HepaRG_PDK4: Life Technologies and Expression Analysis (LTEA) Assay for Pyruvate Dehydrogenase Kinase 4 (PDK4) using HepaRG (AID 2283525). The method in brief: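 Differentiated human HepaRG cells, pre-cultured 48 h, were exposed in duplicate for 48 h in serum-free induction medium to eight half-log concentrations up to 100 uM in 0.5% DMSO. PDK4 mRNA was quantified by qRT-PCR, normalized to ACTB, GAPDH and POLR2A, bidirectional fitting versus DMSO.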

Read-out in assay [16]: NAD(P)H dehydrogenase [quinone] 1 (NQO1), NQO1 (gene 1728)
The assay can be described thus: LTEA_HepaRG_NQO1: Life Technologies and Expression Analysis (LTEA) Assay for NAD(P)H dehydrogenase [quinone] 1 (NQO1) using HepaRG (AID 2283526). The method in brief: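 Human HepaRG hepatic cells received chemicals for 48 h in serum-free induction medium with 0.5% DMSO, up to 100 uM. Expression was assessed by TaqMan qRT-PCR against housekeeping controls and fitted bidirectionally against DMSO.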

Read-out in assay [17]: Nuclear factor erythroid 2-related factor 2 (Homo sapiens) (UniProt Q16236)
The assay is described as follows: LTEA_HepaRG_NFE2L2: Life Technologies and Expression Analysis (LTEA) Assay for Nuclear factor erythroid 2-related factor 2 (NFE2L2) Transcription Factor using HepaRG (AID 2283527).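 For outcome: TaqMan qRT-PCR transcript level normalised to ACTB GAPDH and POLR2A housekeeping genes.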 The method in brief: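 Differentiated human HepaRG cells in serum-free induction medium were exposed for 48 h to eight concentrations (top 100 uM, half-log dilutions, 0.5% DMSO), in duplicate. NFE2L2 mRNA was quantified by TaqMan qRT-PCR, normalized to ACTB, GAPDH and POLR2A, with bidirectional fitting versus DMSO.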

Read-out in assay [18]: succinate dehydrogenase complex iron sulfur subunit B (SDHB), SDHB (gene 6390)
The assay can be described thus: LTEA_HepaRG_SDHB: Life Technologies and Expression Analysis (LTEA) Assay for succinate dehydrogenase complex iron sulfur subunit B (SDHB) using HepaRG (AID 2283528). The gist of the method:
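Readout is SDHB transcript level by qRT-PCR, normalised to three housekeeping genes and fitted bidirectionally against 0.5% DMSO vehicle. Human HepaRG cells were treated for 48 h at up to 100 uM.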

Read-out in assay [19]: Signal transducer and activator of transcription 3 (Homo sapiens) (UniProt P40763)
The assay can be described thus: LTEA_HepaRG_STAT3: Life Technologies and Expression Analysis (LTEA) Assay for Signal transducer and activator of transcription (STAT3) using HepaRG (AID 2283529). The gist of the method:
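Differentiated human HepaRG cells in serum-free induction medium were exposed in duplicate for 48 h to eight half-log concentrations up to 100 uM in 0.5% DMSO. STAT3 mRNA was quantified by TaqMan qRT-PCR, normalized to ACTB, GAPDH and POLR2A, and fitted bidirectionally against DMSO.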

Calls of active or inactive are those of the source. Rule for the calls: active = hit-call score of the fitted dose curve at least 0.9, where 1 is the maximum; inactive = score below 0.9.

Chain of Nuclear factor erythroid 2-related factor 2 (Homo sapiens) (Q16236 whole entry, looked up): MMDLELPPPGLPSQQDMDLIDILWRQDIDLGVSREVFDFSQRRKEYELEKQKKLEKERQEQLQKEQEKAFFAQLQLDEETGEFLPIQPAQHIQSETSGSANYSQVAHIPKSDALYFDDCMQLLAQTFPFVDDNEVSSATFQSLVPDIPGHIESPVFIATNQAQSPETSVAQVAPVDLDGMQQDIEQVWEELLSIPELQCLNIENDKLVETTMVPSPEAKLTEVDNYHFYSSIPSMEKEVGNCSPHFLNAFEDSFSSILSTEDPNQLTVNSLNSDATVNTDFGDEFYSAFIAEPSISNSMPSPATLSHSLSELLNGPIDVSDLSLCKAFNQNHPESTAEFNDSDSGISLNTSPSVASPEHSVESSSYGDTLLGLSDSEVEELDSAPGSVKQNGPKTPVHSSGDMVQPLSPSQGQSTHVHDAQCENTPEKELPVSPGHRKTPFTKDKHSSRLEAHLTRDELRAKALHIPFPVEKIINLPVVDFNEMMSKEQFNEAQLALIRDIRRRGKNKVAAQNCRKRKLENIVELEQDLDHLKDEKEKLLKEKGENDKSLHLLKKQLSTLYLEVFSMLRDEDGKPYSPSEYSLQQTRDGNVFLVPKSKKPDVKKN
Chain of Signal transducer and activator of transcription 3 (Homo sapiens) (P40763 whole entry, looked up): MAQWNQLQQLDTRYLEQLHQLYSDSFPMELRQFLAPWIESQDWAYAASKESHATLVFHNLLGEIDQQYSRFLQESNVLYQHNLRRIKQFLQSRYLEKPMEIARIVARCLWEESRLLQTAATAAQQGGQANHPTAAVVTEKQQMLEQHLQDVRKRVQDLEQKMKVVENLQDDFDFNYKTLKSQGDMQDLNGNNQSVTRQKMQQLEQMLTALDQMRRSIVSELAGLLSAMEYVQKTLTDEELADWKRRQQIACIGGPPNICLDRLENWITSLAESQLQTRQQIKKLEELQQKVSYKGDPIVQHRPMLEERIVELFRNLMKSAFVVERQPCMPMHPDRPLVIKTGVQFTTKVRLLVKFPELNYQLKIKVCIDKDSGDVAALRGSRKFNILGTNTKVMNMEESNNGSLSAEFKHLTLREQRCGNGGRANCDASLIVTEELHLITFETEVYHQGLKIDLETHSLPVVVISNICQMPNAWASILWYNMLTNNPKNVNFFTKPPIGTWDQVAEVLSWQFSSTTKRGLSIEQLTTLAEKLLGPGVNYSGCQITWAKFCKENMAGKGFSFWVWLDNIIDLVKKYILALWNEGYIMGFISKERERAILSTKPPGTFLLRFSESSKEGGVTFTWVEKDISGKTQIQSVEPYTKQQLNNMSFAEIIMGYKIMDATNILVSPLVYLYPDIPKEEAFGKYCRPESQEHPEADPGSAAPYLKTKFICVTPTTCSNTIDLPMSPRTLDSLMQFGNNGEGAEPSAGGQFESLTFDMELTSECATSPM
Chain of Nuclear factor NF-kappa-B p105 subunit (Homo sapiens) (P19838 whole entry, looked up): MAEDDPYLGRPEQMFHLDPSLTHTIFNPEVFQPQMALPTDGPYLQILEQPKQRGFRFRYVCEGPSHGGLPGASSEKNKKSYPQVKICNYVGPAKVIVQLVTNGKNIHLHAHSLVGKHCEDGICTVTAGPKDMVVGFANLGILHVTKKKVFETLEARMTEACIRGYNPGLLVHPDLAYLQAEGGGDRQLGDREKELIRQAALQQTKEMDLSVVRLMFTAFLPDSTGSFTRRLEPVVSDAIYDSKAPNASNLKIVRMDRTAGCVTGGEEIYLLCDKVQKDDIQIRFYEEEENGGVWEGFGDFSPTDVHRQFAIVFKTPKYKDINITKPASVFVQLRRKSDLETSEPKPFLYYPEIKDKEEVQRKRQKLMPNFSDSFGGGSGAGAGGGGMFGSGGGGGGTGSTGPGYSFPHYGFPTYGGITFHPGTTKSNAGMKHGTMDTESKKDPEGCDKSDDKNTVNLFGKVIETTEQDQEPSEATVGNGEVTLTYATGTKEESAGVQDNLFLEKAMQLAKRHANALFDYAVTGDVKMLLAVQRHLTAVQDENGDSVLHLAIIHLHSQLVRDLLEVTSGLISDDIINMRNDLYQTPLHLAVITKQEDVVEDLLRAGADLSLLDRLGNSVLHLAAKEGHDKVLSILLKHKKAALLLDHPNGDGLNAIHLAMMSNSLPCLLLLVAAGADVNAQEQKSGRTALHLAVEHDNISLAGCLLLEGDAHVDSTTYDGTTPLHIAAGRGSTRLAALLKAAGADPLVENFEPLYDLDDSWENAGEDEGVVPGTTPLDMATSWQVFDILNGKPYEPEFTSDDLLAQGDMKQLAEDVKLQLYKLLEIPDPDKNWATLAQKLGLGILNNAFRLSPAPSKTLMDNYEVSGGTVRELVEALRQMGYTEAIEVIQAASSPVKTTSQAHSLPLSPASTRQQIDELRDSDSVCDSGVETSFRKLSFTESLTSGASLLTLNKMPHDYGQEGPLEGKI

One may read the AC50 as the concentration at which the activity in the assay is half-maximal. In the case of `COC(=O)NC(=S)Nc1ccccc1NC(=S)NC(=O)OC`, the compound was classed as inactive in [1], in [2], in assay [3], in assay [4], in [5] and in [6]. The outcome was “inactive” in assay [7]; “inactive” in assay [8]; “inactive” in the assay with MYC, MYC (gene 4609); “inactive” in assay [9]; “inactive” in assay [10]; “inactive” in [11]. In addition, the compound was called inactive in assay [12], in [13], in assay [14], in [15], in [16] and in assay [18]. Besides, the compound was called inactive in assay [19]. In addition, the AC50 in assay [17] is 50 µM (active).

Consider `CCNC(=O)NC(=O)C(C#N)=NOC`, for which the compound was classed as inactive in [1], in assay [2], in [3], in assay [4], in assay [6] and in [7]. Also, the outcome was “inactive” in assay [8]; “inactive” with MYC, MYC (gene 4609); “inactive” in [9]; “inactive” in assay [12]; “inactive” in [13]; “inactive” in assay [15]. The compound was called inactive in assay [16], in assay [17], in assay [18] and in [19]. Besides, the AC50 in [5] is 50 µM (active); in [10], 50 µM (active); in [14] it was 74.2 µM (active).

Turning to `Clc1nc(Cl)nc(Nc2ccccc2Cl)n1`, the result in [1], in assay [2], in assay [3], in assay [4], in assay [5] and in assay [6] was inactive. For the same compound, the outcome is “inactive” in [7]; “inactive” in assay [8]; “inactive” with MYC, MYC (gene 4609); “inactive” in assay [9]; “inactive” in [10]; “inactive” in [11]. For the same compound, the result in assay [12], in [13], in [14], in assay [15], in assay [16] and in [17] was inactive. For the same compound, the compound was classed as inactive in assay [18] and in assay [19].
